Bioassay records as filed in PubChem.
Compounds with a hit are over-represented: about 9.9% of the library has one in this group of screens.
Tau fluor counter: counter-screen for tau fibril formation inhibitors. tau K18 P301L Alexa594 fluorescence, heparin fibrillization. hit rate 0.93% among 280,000. AID 1463. Potency, µM (top dose mostly 57.7 µM), for inactives: at the highest dose activity change, negative = decrease; active = well fitted curve in the direction sought with a large enough effect; inconclusive = small, poorly fitted or top-dose-only effect, or another doubt; inactive = no such curve, though single readings can be large; an effect the other way counts as inactive or inconclusive; also: nearly all actives have a fitted effect of over 55% in size
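Human K18 P301L tau (15 uM unlabeled plus 0.24 uM Alexa 594-labeled, final) in 100 mM sodium acetate pH 7 was mixed with compound and 20 uM heparin and incubated 6 hr at 37 C.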
ALDH1A1 block: ALDH1A1 (human) enzyme inhibition; P00352; Purified ALDH1A1, NADH fluorescence, propionaldehyde substrate; Potency, µM (doses to about 75.3 µM), inactives show at the highest dose activity, negative = inhibition, most hits filed as inhibitors; hit rate 7.3% among 220,000;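 also: plate controls were no enzyme wells and a reference inhibitor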
Tau FP inhib: tau fibrillization inhibition (FP). Potency, µM (series often up to 57.7 µM), inactives show top-dose activity, negative = inhibition, hits mostly inhibitors. K18 P301L tau heparin fibrillization, Alexa594 FP, 6 h. hit rate 0.39% among 280,000. AID 1468; active = well fitted curve in the direction sought with a large enough effect; inconclusive = small, poorly fitted or top-dose-only effect, or another doubt; inactive = no such curve, though single readings can be large; an effect the other way counts as inactive or inconclusive; also: nearly all actives have a fitted effect of over 55% in size
Target sequence (P10636 561-689 P618L limits assumed): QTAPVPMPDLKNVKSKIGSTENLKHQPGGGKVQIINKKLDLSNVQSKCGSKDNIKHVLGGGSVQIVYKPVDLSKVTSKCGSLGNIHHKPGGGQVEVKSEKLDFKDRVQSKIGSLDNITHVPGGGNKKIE
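Heparin (20 uM) drove fibril formation of recombinant tau K18 P301L, 15 uM unlabeled with 0.24 uM Alexa 594 label, for 6 hr at 37 C in 100 mM sodium acetate pH 7. Fluorescence polarization (555/632 nm) read 1 hr after 30 uM ThT.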
Tau ThT inhib: tau fibrillization inhibition (ThT binding) | P10636 | recombinant tau K18 P301L (four-repeat tau fragment), heparin-induced fibrillization, ThT fluorescence | Potency, µM (titrated, usually from 57.4 µM), without a hit: at the highest dose activity, negative = inhibition, usual class: inhibitors | hit rate 2.1% among 270,000 | AID 1460; active = well fitted curve in the direction sought with a large enough effect; inconclusive = small, poorly fitted or top-dose-only effect, or another doubt; inactive = no such curve, though single readings can be large; an effect the other way counts as inactive or inconclusive; also: nearly all actives have a fitted effect of over 55% in size
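Aggregation was driven by heparin (20 uM final) acting on recombinant tau […] bearing P301L in 100 mM sodium acetate pH 7; fibrils were detected with Thioflavin T.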
JMJD2E inh: JMJD2E (human) inhibition. Potency, µM (highest dose often 57.1 µM), inactives show top-dose activity change, negative = inhibition, most hits filed as inhibitors. B2RXH2. JMJD2E catalytic domain, FDH-coupled NADH fluorescence (FDH is formaldehyde dehydrogenase). hit rate 1.6% among 230,000. AID 2147;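 also: 0% = wells with enzyme and -100% = buffer wells without enzyme; nearly all actives have a fitted effect of over 50% in size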
Target sequence (B2RXH2 1-337 limits assumed): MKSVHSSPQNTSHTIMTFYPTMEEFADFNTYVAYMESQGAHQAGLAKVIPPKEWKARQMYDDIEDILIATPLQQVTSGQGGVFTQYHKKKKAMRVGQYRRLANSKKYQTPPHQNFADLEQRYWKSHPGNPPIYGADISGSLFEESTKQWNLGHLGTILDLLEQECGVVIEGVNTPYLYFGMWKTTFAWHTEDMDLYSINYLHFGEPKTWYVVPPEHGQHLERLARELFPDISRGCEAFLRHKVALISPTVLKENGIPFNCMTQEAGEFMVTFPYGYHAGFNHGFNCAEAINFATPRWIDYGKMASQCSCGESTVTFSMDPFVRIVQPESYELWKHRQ
HPGD inh: inhibitors of human 15-hydroxyprostaglandin dehydrogenase (HPGD) | P15428 | purified HPGD, NADH fluorescence kinetic, PGE2 substrate | Potency, µM, inactives show at the highest dose activity change, negative = inhibition, most hits filed as inhibitors | hit rate 4.3% among 150,000 | AID 894
Target sequence (P15428 whole entry, looked up): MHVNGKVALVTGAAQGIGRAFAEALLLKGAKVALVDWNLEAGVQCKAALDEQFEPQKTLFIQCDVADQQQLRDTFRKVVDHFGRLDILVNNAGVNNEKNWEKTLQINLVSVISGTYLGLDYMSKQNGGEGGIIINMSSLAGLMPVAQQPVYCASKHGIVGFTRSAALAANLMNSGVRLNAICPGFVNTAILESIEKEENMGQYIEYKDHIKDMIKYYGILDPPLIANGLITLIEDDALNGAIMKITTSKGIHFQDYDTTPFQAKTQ
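NADH formation kinetics: reaction with 30 uM PGE2 and 1 mM NAD+ (final), 20 nM enzyme, Tris-HCl pH 8 with Tween 20, after 15 min compound preincubation at room temperature. Fluorescence change, last versus first of five reads.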
The depositor's hits bear a star; ? = inconclusive; nt = no result given; [ ] = remark or other dose. Unless noted, calls follow the shape of the dose curve; as a rule, active = well fitted inhibition curve with a large enough effect (not every such curve was filed as active); inconclusive = small, poorly fitted or top-dose-only effect, or another doubt; inactive = no such curve, though single readings can be large or run the other way. Unless noted, % is scaled to controls: 0 for no effect and ±100 for the full control effect; potency is read from the fitted curve at half-maximal effect.

SMILES	Tau fluor counter	ALDH1A1 block	Tau FP inhib	Tau ThT inhib	JMJD2E inh	HPGD inh
O=C(O)C(Cc1ccccc1)N1C(=O)/C(=C/C=C/c2ccco2)SC1=S (stereo unspecified)	?	3.16µM*	?	7.94µM*	7.94µM*	nt
CC1=NN(c2nc(-c3ccc(C)cc3)cs2)C(=O)C1N=Nc1cccc(O)c1 (stereo unspecified)	?	?	-16.0%	1.78µM*	-6.1%	nt
Cc1cccc(-c2noc(-c3ccc(NCc4ccccc4)c([N+](=O)[O-])c3)n2)c1	-0.9%	nt	3.4%	6.2%	nt	nt
CCOc1ccc(Nc2nc(N)c([N+](=O)[O-])c(NCc3ccccc3)n2)cc1	14.1µM*[quencher]	-7.8%	14.4%	?	11.6%	nt
CC1(C)CC(=O)C2=C(C1)Nc1[nH]c(=S)[nH]c(=O)c1C2c1ccccc1 (stereo unspecified)	-2.5%	?	-3.0%	-16.2%	?	8.91µM*
O=C(Cc1cccs1)N1CCC(c2nc3c(nnn3Cc3ccc(F)cc3)c(=O)[nH]2)CC1	-0.4%	-6.1%	3.1%	-4.9%	1.7%	14.1µM*
COc1cccc(C(=O)Nc2ccc(Cl)c(-c3nc4ccccc4[nH]3)c2)c1	?	nt	25.1µM*	?	nt	nt
CCC(=O)C1=C(c2ccc(F)cc2)N(C(=O)CC)n2cnnc2S1	-27.9%	nt	?	10µM*	nt	nt
O=C1CSC(=Nc2cc(Cl)ccc2Cl)N1	-3.7%	0.6%	-4.8%	-0.8%	4.1%	10µM*
CCN1C(=O)/C(=C2\SC(=S)N(CC3CCCO3)C2=O)c2ccccc21 (stereo unspecified)	-23.7%	?	5.7%	?	3.4%	-1.9%
O=[N+]([O-])c1ccc(/C=N/Nc2ncc(-c3ccccc3)cn2)cc1	-8.5%	-3.4%	1.2%	?	4.7%	nt
S=C(c1ccc(-c2cccc(Cl)c2)o1)N1CCOCC1	?	11.2µM*	-11.3%	15.8µM*	-12.3%	22.4µM*
CCOc1ccc(N2C(=O)CC(Sc3nc(C)cc(C)c3C#N)C2=O)cc1 (stereo unspecified)	2.4%	14.1µM*	0.4%	7.5%	6.3%	-7.2%
COc1ccc(C(=O)NCC(=O)OCC(=O)Nc2cc([N+](=O)[O-])ccc2F)cc1	-13.2%	1.58µM*	?	-15.0%	4.5%	nt
CN1CCCN(S(=O)(=O)c2ccc(Cl)c(Cl)c2)CC1	-6.3%	5.9%	-6.6%	-3.4%	5.6%	nt
O=C(CC1(O)C(=O)N(Cc2ccc3c(c2)OCO3)c2ccccc21)c1ccccc1 (stereo unspecified)	-10.2%	8.91µM*	1.9%	-13.2%	-7.5%	-7.8%
CCc1ccc(-c2cc(C(=O)N/N=C/c3c[nH]c4ccccc34)[nH]n2)cc1	10µM*[quencher]	-19.5%	-6.5%	?	?	nt
O=S(=O)(c1ccc(Cl)c(S(=O)(=O)N2CCCC2)c1)N1CCCC1	5.3%[2.34 µM]	-6.0%	-5.9%	-1.4%	?	nt
C=C(C)COc1ccc(-c2nc(N)ncc2-c2ccc(OC)cc2)c(O)c1	?	?	-9.9%	?	?	?
Cc1ccc([N+](=O)[O-])cc1NC(=O)c1ccoc1C	-2.3%	20µM*	0.5%	-7.5%	-5.0%	-18.9%
CCOC(=O)/C(=N\Nc1ccc(OC)cc1)c1csc(Nc2ccccc2)n1	7.08µM*[quencher]	-13.3%	?	?	-10.5%	-16.4%
Cc1ccc(N2CC(NC(=O)c3cc4ccccc4o3)CC2=O)cc1C (stereo unspecified)	-5.3%	nt	-3.0%	1.9%	nt	nt
CN(C)N=Nc1ccc(S(N)(=O)=O)cc1	0.3%	9.2%	-0.2%	-5.4%	4.6%	nt
COc1ccc(NS(=O)(=O)c2cc(NC(=O)c3cccs3)ccc2N2CCCC2)cc1	15.8µM*[quencher]	?	?	-12.4%	?	-11.4%
O=C(Cn1sc2ccccc2c1=O)NC12CC3CC(CC(C3)C1)C2	-27.8%	0.0708µM*	20µM*	15.8µM*	-22.6%	0.316µM*
SMILES	Tau fluor counter	ALDH1A1 block	Tau FP inhib	Tau ThT inhib	JMJD2E inh	HPGD inh
O=C(NC1CCCCC1)C(c1cc2c(cc1[N+](=O)[O-])OCO2)N1CCCCC1 (stereo unspecified)	5.3%	28.2µM*	3.0%	-9.8%	?	?
COc1ccc(C2=Nc3ccccc3N(CC(=O)Nc3cccc(C(C)=O)c3)C(=O)C2)cc1	?	nt	?	-11.6%	nt	nt
CC(=O)c1c(OC(=O)c2ccccc2Br)ccc2c(C)cc(=O)oc12	8.2%	-1.0%	-1.1%	12.9%	-3.0%	-7.6%
Cc1nc(Nc2cccc(C(C)O)c2)c2nnn(Cc3ccccc3F)c2n1 (stereo unspecified)	-13.4%	4.47µM*	-4.5%	-5.2%	-0.7%	nt
COc1cc(CNc2ccc(N3CCCC3)cc2)ccc1OCc1ccccc1	?	7.94µM*	?	5.01µM*	6.31µM*	-14.8%
CCOc1ccc2nc(SC3CC(=O)N(c4cccc(OC)c4)C3=O)sc2c1 (stereo unspecified)	-21.2%	20µM*	11.4%	?	-18.2%	-16.1%
COc1ccccc1C1(O)CCN(CC(=O)Nc2nc(-c3ccccc3)cs2)CC1	-18.2%	6.7%	-4.2%	-10.8%	-12.5%	nt
NNC(=O)c1cccc(COc2ccccc2Br)c1	-15.3%	3.55µM*	5.7%	?	18.4%	-4.0%
Cc1cc(C)c(C#N)c(SCC(=O)CC(=O)OC(C)C)n1	-7.6%	16.8%	5.8%	-13.8%	-8.5%	-5.8%
CC1(C)C2CCC(C2)C1(C)NC(=O)CNCC1CCCCC1 (stereo unspecified)	-0.4%	-6.4%	-1.3%	-4.5%	?	nt
CN(C)C(=O)/N=N/C(=O)N(C)C	-19.3%	?	14.1µM*	7.94µM*	-10.6%	-1.9%
COc1ccc(-c2nc(SCC(=O)Nc3ccc4c(c3)OCCO4)c(-c3ccccc3)[nH]2)cc1	8.91µM*[quencher]	nt	?	?	nt	nt
O=C(NCc1ccccc1Cl)c1ccc2c(=O)n(CCCN3CCCC3=O)c(=S)[nH]c2c1	-2.7%	0.631µM*	-7.7%	-0.7%	3.4%	-11.6%
O=C(CCn1nnc2ccccc21)Nc1nnc(COc2ccccc2F)s1	-9.5%	8.9%	-8.6%	-13.2%	2.9%	-18.1%
CCN1CCN(c2nc3ccccc3nc2C(C#N)C(=O)OC2CCCCC2)CC1 (stereo unspecified)	-7.9%	?	4.0%	?	-8.8%	-8.0%
CC1CC(C)CN(C(=O)CNS(=O)(=O)c2ccc(Br)s2)C1 (stereo unspecified)	-0.6%	-2.0%	-1.8%	0.9%	2.7%	-6.4%
O=C(CCn1cnc2onc(-c3ccc(F)cc3)c2c1=O)Nc1ccc(F)c(Cl)c1	?	nt	28.2µM*	18.0%	nt	nt
NNC(=O)c1cc2sccc2s1	-5.2%	2.51µM*	0.3%	-12.3%	5.3%	nt
Cc1cccc(C(=O)c2cnc3ccccc3c2-c2ccccc2)c1	-8.9%	12.6µM*	9.1%	-10.5%	-0.1%	?
Cc1nn(-c2nnc(NC3CCCCC3)nn2)c(C)c1Br	-17.5%	14.1µM*	6.8%	?	-6.5%	15.8µM*
CCOC(=O)CSc1nc(C)cc(C)c1C#N	-3.7%	25.1µM*	2.7%	-14.2%	-25.2%	-9.1%
COc1ccc(-c2cc(C(=O)N3CCc4ccccc4C3)no2)cc1OC	-17.5%	?	2.2%	?	-8.8%	11.2µM*
